A number with no mark means an inactive call. The rule behind the calls is not given here.

This test relates to Aerobactin synthetase IucA (Klebsiella pneumoniae hvKP1). Description: IucA enzyme inhibition, primary screen, biochemical, Spectrum library (AID 1346200).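 Note: 100% = wells without compound and 0% = wells lacking enzyme.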 Conditions: malachite green pyrophosphate, A620, at 8 µM, active compounds read low.

As to `CC(C)(S)C(N)C(=O)O` (stereo not given), the activity remaining was 128%.

Consider `CCC[C@H](N[C@@H](C)C(=O)N1[C@H](C(=O)O)C[C@@H]2CCCC[C@@H]21)C(=O)OCC`, for which the activity remaining is 121%.

For `O=C(Oc1cc(O)cc2c1C[C@@H](OC(=O)c1cc(O)c(O)c(O)c1)[C@@H](c1cc(O)c(O)c(O)c1)O2)c1cc(O)c(O)c(O)c1`, the activity remaining was 122%.

For the compound `C=CCCCCCCCCCCCC(O)CC(O)COC(C)=O` (stereo not given), the activity remaining is 116%.

Consider `Cc1c(C)c2c(c(C)c1O)CCC(C)(CCCC(C)CCCC(C)CCCC(C)C)O2` (stereo not given), for which the activity remaining is 105%.

As for `COc1c2c(cc3occ(-c4ccc5c(c4)OCO5)c(=O)c13)OC(C)(C)C=C2`, the activity remaining is 111%.

On to `CC(Cc1cccc(C(F)(F)F)c1)NCCOC(=O)c1ccccc1` (stereo not given), for which the activity remaining is 98.2%.

In the case of `COC(=O)C1=CO[C@@H](O[C@@H]2O[C@H](CO)[C@@H](O)[C@H](O)[C@H]2O)[C@@H]2[C@@H](C)[C@@H](O)C[C@H]12`, the activity remaining is 101%.

In the case of `Cc1c(NC(C)C)c(=O)n(-c2ccccc2)n1C`, the activity remaining was 105%.

As to `COc1cc2c(cc1-c1coc3c4c(c(OC)cc3c1=O)OC(C)(C)C=C4)OCO2`, the activity remaining was 110%.

In the case of `O=C1c2ccc(O)c(O)c2C(=O)c2c(O)ccc(O)c21`, the activity remaining was 125%.

In the case of `O=C(COc1ccc(Cl)cc1)N1CCN(Cc2ccc3c(c2)OCO3)CC1`, the activity remaining was 107%.

As for `Nc1cc(-c2ccncc2)c[nH]c1=O`, the activity remaining is 122%.

Take `CC(C)(O)[C@@H]1CC[C@](C)([C@H]2[C@@H](O)C[C@@]3(C)C4C[C@H](O[C@@H]5O[C@H](CO)[C@@H](O)[C@H](O)[C@H]5O)C5C(C)(C)[C@@H](O[C@@H]6OC[C@@H](O)[C@H](O)[C@H]6O)CC[C@@]56C[C@@]46CC[C@]23C)O1` (stereo not given in full): the activity remaining is 93%.

As to `CCCc1cc(OC)c2c(c1)OCO2`, the activity remaining is 106%.

On to `O=C(O[C@@H]1Cc2c(O)cc(O)cc2O[C@@H]1c1cc(O)c(O)c(O)c1)c1cc(O)c(O)c(O)c1`, for which the activity remaining was 113%.

For the compound `CN(C)CC/C=C1/c2ccccc2COc2ccccc21`, the activity remaining is 99.3%.

Take `CCc1c2c(nc3ccc(OC(=O)N4CCC(N5CCCCC5)CC4)cc13)-c1cc3c(c(=O)n1C2)COC(=O)[C@]3(O)CC`: the activity remaining is 90%.

As to `COc1c2ccccc2nc2occc12`, the activity remaining was 115%.

In the case of `O=C1C=CC(=O)c2c(O)c(Cl)c(Cl)c(O)c21`, the activity remaining was 109%.

`CC(C)c1c(O)ccc2c1CCC1C(C)(C)CCC[C@]21C` (stereo not given in full): the activity remaining is 116%.

For `CC(C)=CCc1c(O)cc2oc(C)cc(=O)c2c1O`, the activity remaining was 118%.

`COc1ccccc1-c1coc2cc(OC)c(OC)c(OC)c2c1=O`: the activity remaining is 116%.

Turning to `COc1cc(OC)c2c(=O)c(-c3ccccc3)coc2c1`, the activity remaining is 110%.

With `CCc1cc(C(N)=S)ccn1`, the activity remaining is 105%.

Consider `C=C1C(N)CC2CC1C2(C)C` (stereo not given), for which the activity remaining is 96.6%.

Take `Nc1nc2c(c(=O)[nH]1)NC(CNc1ccc(C(=O)N[C@H](CCC(=O)O)C(=O)O)cc1)=CN2`: the activity remaining is 102%.

As to `COCCc1ccc(OCC(O)CNC(C)C)cc1` (stereo not given), the activity remaining is 113%.

Take `Oc1cc2c(cc1O)C(c1ccccc1)CNCC2` (stereo not given): the activity remaining is 88.1%.

In the case of `C[C@]12CCC(=O)C=C1CCC1C2[C@@H](O)C[C@@]2(C)C1CC[C@]2(O)C(=O)CO` (stereo not given in full), the activity remaining was 113%.

As for `Oc1c(I)cc(I)c2cccnc12`, the activity remaining is 102%.

With `CC1(C)C[C@@H]2C(=O)CC[C@H]3O[C@]3(C)CC[C@H]21`, the activity remaining is 110%.

For the compound `CC(=O)O[C@@](C)(CCC=C(C)C)C1CC=C(C)CC1` (stereo not given in full), the activity remaining is 91.6%.

Regarding `CC(=O)O[C@@H]1CC(=O)[C@@]2(C)C(CC(=O)[C@]3(C)C2CC[C@@]2(C)[C@H](c4ccoc4)OC(=O)C4OC423)C1(C)C` (stereo not given in full), the activity remaining was 92.3%.

`Oc1c(Cl)cc(Cl)c(Cl)c1Cc1c(O)c(Cl)cc(Cl)c1Cl`: the activity remaining is 118%.

As to `NNC(=O)c1ccncc1`, the activity remaining was 106%.

Regarding `CC(=O)O[C@H]1[C@@H]2[C@@H](OC(=O)Cc3ccccc3)[C@@H](C)C[C@]2(OC(C)=O)C(=O)/C(C)=C/[C@H]2[C@H](CC[C@@]13CO3)C2(C)C`, the activity remaining is 103%.

`CC1=C(C(=O)O)N2C(=O)[C@@H](NC(=O)C(N)c3ccccc3)[C@H]2SC1` (stereo not given in full): the activity remaining was 104%.

`COc1ccc(/C=C/C(=O)c2ccc(O)cc2O)cc1OC`: the activity remaining was 93.4%.

Take `CC(C)c1c(O)c(-c2cc3c(c(C(C)C)c2O)CCC2C(C)(C)CCC[C@]32C)cc2c1CCC1C(C)(C)CCC[C@]21C` (stereo not given in full): the activity remaining was 102%.

Consider `Oc1cccc(O)c1`, for which the activity remaining is 116%.

Take `CC(=O)N[C@@H](Cc1c[nH]c2ccccc12)C(=O)O`: the activity remaining is 110%.

As for `COc1cc(O)c(C(C)=O)c(OC)c1`, the activity remaining is 104%.

With `COc1cc2c(cc1O)[C@@H](Cc1ccc(O)cc1)[N+](C)(C)CC2`, the activity remaining is 75.4%.

Consider `CO/N=C(/C(=O)NC1C(=O)N2C(C(=O)OC(C)OC(C)=O)=C(COC(N)=O)CSC12)c1ccco1` (stereo not given), for which the activity remaining was 114%.

As to `COc1cc(/C=C/C(=O)/C=C(O)/C=C/c2ccc(O)c(OC)c2)ccc1O`, the activity remaining was 103%.

Take `CC(C)[C@@H]1CC[C@@H](C)C[C@H]1O`: the activity remaining is 95.9%.

In the case of `O=c1[nH]c(=O)n(C2C[C@H](O)[C@@H](CO)O2)cc1C(F)(F)F` (stereo not given in full), the activity remaining is 108%.

Consider `COc1ccc2cc1Oc1ccc(cc1)C[C@H]1c3c(cc4c(c3Oc3cc5c(cc3OC)CCN(C)[C@@H]5C2)OCO4)CCN1C`, for which the activity remaining was 115%.

Take `CCCCCCCCCCCCCCC(C(=O)O)C(O)(CC(=O)OC)C(=O)O` (stereo not given): the activity remaining was 128%.

Regarding `COc1ccc(-c2cc(=O)c3ccccc3o2)cc1OC`, the activity remaining was 109%.

`CN(C)CCOC(c1ccccc1)c1ccccc1` (tested in a mixture with another compound): the activity remaining was 117%.

Turning to `CCCCC(CC)CN1CN(CC(CC)CCCC)CC(C)(N)C1` (stereo not given), the activity remaining was 89.7%.

For `CC(C)[C@@H]1CC[C@@H](C)CC1=O`, the activity remaining is 120%.

On to `COC(=O)C(C)c1ccc(C(=O)c2cccs2)cc1` (stereo not given), for which the activity remaining is 103%.

Take `COc1ccc(-c2coc3cc(O)ccc3c2=O)c(O)c1O`: the activity remaining is 114%.

On to `CC(=O)O[C@H]1CCC2(C)C3=C(CCC2C1(C)C)[C@@]1(C)CC[C@@H](C(C)CCC=C(C)C)[C@]1(C)CC3` (stereo not given in full), for which the activity remaining is 109%.

Consider `COc1cc(-c2coc3cc(OCc4ccccc4)c(OC)c(O)c3c2=O)cc(O)c1OC`, for which the activity remaining was 122%.

Consider `CC(=O)OCC(=O)[C@@]1(O)[C@H](C)CC2C3CCC4=CC(=O)C=C[C@]4(C)[C@@]3(F)[C@@H](O)C[C@@]21C` (stereo not given in full), for which the activity remaining was 119%.

Turning to `Cc1onc(-c2ccccc2Cl)c1C(=O)N[C@@H]1C(=O)N2[C@@H]1SC(C)(C)[C@@H]2C(=O)O`, the activity remaining is 96.2%.

These data come from PubChem BioAssay.
